# According to paper PMC6925144, “A prospective compound screening contest identified broader inhibitors for Sirtuin 1” (Scientific Reports, 2019):
# The full ranking holds about 3,200 compounds; the median of “TSA(with NAD+) / Primary screening (TSA) / delta Tm (K)” is about -0.04, and the highest 2% start at about 0.37. This excerpt belongs to a sample that is enriched for the highest values.
# Molecular target: NAD-dependent deacetylase Sirtuin 1 (human, UniProt Q96EB6)
# Test: primary screen, delta tm
# Design: single well (n = 1, as 'the same TSA')
# Settings: 10 µM
# Procedure: A total of 3,192 compounds extracted from the proposed lists were first screened by thermal shift assay (TSA), which determined a melting temperature shift (ΔTm) of Sirtuin 1 upon the addition of a test compound at a concentration of 10 µM (n = 1) with primary hit criteria of ΔTm > 0.45 K or ΔTm < −1.5 K. Primary hits (48 compounds) were retested in the same assay at three concentrations (5, 10, 20 µM, n = 4) for hit confirmation and for dose-dependency check. Secondary hits (41 compounds) were checked their selectivity for Sirtuin 1 based on counterscreening on unrelated protein targets (bovine carbonic anhydrase (CA) and recombinant SH2 domain of hABL1 kinase (ABL1)) at three different concentrations (5, 10, 20 µM, n = 4), which yielded 38 hit compounds, hereafter referred to as TSA hits. The TSA screening above was conducted in the absence of NAD+. As noted, the structure of Sirtuin 1 is different in the presence of NAD+ and substrate. The chemical profile of TSA hits found from the different conditions could be different. […] As a result, 39 TSA hits were found.
# NAD-dependent deacetylase Sirtuin 1, sequence (Q96EB6 2-747 limits assumed): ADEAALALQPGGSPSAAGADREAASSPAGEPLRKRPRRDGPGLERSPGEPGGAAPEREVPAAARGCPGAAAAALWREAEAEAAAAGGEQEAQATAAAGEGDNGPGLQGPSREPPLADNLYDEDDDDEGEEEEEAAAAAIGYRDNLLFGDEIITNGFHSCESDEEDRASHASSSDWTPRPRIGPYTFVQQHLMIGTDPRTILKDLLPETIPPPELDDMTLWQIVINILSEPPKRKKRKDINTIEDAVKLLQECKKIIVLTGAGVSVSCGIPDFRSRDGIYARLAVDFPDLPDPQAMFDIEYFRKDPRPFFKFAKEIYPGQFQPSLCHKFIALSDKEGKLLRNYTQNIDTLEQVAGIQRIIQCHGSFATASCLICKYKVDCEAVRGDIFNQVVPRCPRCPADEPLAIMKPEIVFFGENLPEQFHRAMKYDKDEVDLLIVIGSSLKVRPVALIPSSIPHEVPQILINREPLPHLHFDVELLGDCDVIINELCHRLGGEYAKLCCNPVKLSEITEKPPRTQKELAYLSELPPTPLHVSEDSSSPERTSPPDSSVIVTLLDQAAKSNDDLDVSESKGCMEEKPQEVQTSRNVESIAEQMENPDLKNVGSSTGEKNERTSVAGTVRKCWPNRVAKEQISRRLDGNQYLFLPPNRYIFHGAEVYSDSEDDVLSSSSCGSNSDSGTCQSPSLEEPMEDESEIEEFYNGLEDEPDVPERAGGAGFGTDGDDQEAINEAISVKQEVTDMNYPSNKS
row,SMILES,TSA(with NAD+) / Primary screening (TSA) / delta Tm (K)
1,CC(N)C(N)=O (stereo not shown),-0.19 K
2,COc1ccc(NC(=O)CC23CC4CC(C2)CC(CC(=O)Nc2ccc(OC)cc2)(C4)C3)cc1,-0.11 K
3,CN(c1ccccc1)S(=O)(=O)c1cccc(C(=O)Nc2ccccc2-c2ccccc2)c1,-0.02 K
4,Cc1cc(N(C)C)n2nc(C(F)(F)F)c(-c3ccccc3)c2n1,-0.05 K
5,COC(=O)c1ccccc1Nc1ccnc(Cl)n1,-0.11 K
6,c1ccc(-c2[nH]c3ccccc3c2-c2ccccc2)cc1,0.39 K
7,CC1CN(C(=O)/C=C/c2ccc(C(=O)O)cc2)CC(C)(C)O1 (stereo not shown),-0.13 K
8,CCCOC(=O)c1ccc(NC(=O)c2cccc(S(=O)(=O)N(C)c3ccc(OC)cc3)c2)cc1,0.29 K
9,COc1ccc(C(=O)NCCc2ccc(-c3csc(C)n3)s2)cc1,-0.09 K
10,NC(=O)c1cccc(NC(=O)c2cc3c(s2)-c2ccccc2CC3)c1,0.88 K
11,N#C/C(=C\c1[nH]c2ccccc2c1Cl)C(N)=O,-0.09 K
12,O=C1NC(=S)NC(=O)C1=Cc1cn(-c2ccccc2)nc1-c1cc2ccccc2oc1=O,-0.05 K
13,NC(=O)C1CN(c2nc(C3CC3)nc3sc4c(c23)CCCC4)CCO1 (stereo not shown),-0.19 K
14,CN(C)c1ccc(S(N)(=O)=O)cc1N,-0.04 K
15,OC(CNc1ncccn1)c1ccc(Cl)cc1 (stereo not shown),-0.04 K
16,CC(NS(=O)(=O)c1cccc(C(=O)OCC(=O)Nc2sccc2C#N)c1)C12CC3CC(CC(C3)C1)C2 (stereo not shown),0.37 K
17,O=C1COc2cc(C(=O)Nc3ccc4c(c3)-c3ccccc3C4)ccc2N1,0.11 K
18,Cc1cccc(C(=O)OCc2ccc(C(=O)Nc3ccccc3)cc2)c1,-0.03 K
19,CNC(=O)CCNc1ccc2nnc(C(F)(F)F)n2n1,0.08 K
20,COc1ccc(N(C)S(=O)(=O)c2cccc(C(=O)Nc3cccc4ccccc34)c2)cc1,-0.09 K
21,CN(c1ccccc1)S(=O)(=O)c1cccc(C(=O)Nc2ccccc2-c2nc3ccccc3[nH]2)c1,0.38 K
22,CC1(C)CC(=O)C(=CNNC(=O)CC23CC4CC(CC(C4)C2)C3)C(=O)C1,-0.06 K
23,Cn1cc(CCC(=O)NCC(=O)O)c2ccccc21,-0.16 K

row,SMILES,TSA(with NAD+) / Primary screening (TSA) / delta Tm (K)
1,O=C1/C(=C/c2ccc(Br)cc2F)Cc2c(O)cccc21,0.11 K
2,Cc1nc(N2CCC(C(N)=O)CC2)c2c3c(sc2n1)CCC3,0.01 K
3,CN(c1ccccc1)S(=O)(=O)c1ccc(C(=O)Nc2cccc(S(=O)(=O)N3CCOCC3)c2)cc1,-0.01 K
4,COc1ccccc1NC(=O)COc1ccc(C(=O)OCC(=O)NC23CC4CC(CC(C4)C2)C3)cc1OC,0.13 K
5,COc1ccc(CC(=O)NCCNC(=O)c2ccc(C)c(F)c2)cc1,-0.13 K
6,NC(=O)C1CCCN(c2ncnc3sc4c(c23)CCCC4)C1 (stereo not shown),-0.15 K
7,COc1ccc(N(C)S(=O)(=O)c2cccc(C(=O)Nc3ccc(Cl)cc3)c2)cc1,0.86 K
8,O=C(COC(=O)c1cccc(S(=O)(=O)NCc2ccccc2)c1)NC12CC3CC(CC(C3)C1)C2,-0.25 K
9,Cc1csc2c(N3CC4CCCN4CC3C)ncnc12 (stereo not shown),-0.19 K
10,O=C(COc1ccccc1C(=O)Nc1ccc(S(=O)(=O)Nc2nccs2)cc1)Nc1cccc(C(F)(F)F)c1,0.82 K
11,CC1CCc2sc(C(=O)Nc3ccccc3Cc3ccccc3)cc2C1 (stereo not shown),-0.13 K
12,Cc1ccc(N(C)S(=O)(=O)c2cccc(C(=O)Nc3ccc(C(N)=O)cc3)c2)cc1,0.46 K
13,CC(OC(=O)c1cc2c(s1)CCCC2)C(=O)Nc1ccc(C(N)=O)cc1 (stereo not shown),0.01 K
14,O=C(CC12CC3CC(CC(C3)C1)C2)NCC(=O)Nc1ccc(Sc2nc3ccccc3[nH]2)cc1,0.23 K
15,Cc1cccc(-c2nc3ccccc3n3c(C)nnc23)c1,-0.13 K
16,CCn1nnc2cc(C(=O)N3CCN(C(c4ccc(F)cc4)c4ccc(F)cc4)CC3)ccc21,-0.22 K
17,NC(=O)C1CCN(c2nc(-c3cccnc3)nc3sc4c(c23)CCCC4)CC1,0.48 K
18,COC(C)CN (stereo not shown),-0.12 K
19,COc1cc(OC)c(OC)cc1C=C1C(=O)NC(=S)NC1=O,-0.16 K
20,COc1cc(-c2nc(-c3ccccc3)c(-c3ccccc3)[nH]2)ccc1OS(=O)(=O)c1ccc(C)cc1,0.05 K
21,Cc1cc(C=C2C(=O)NC(=S)NC2=O)c(C)n1-c1ccc(F)cc1,-0.48 K
22,CN1C(=O)c2oc3ccccc3c(=O)c2C1c1ccccc1F (stereo not shown),0.01 K
23,COc1ccc(N(C)S(=O)(=O)c2cccc(C(=O)Nc3ncc(C(N)=O)s3)c2)cc1,-0.03 K

row,SMILES,TSA(with NAD+) / Primary screening (TSA) / delta Tm (K)
1,COc1ccc(CCn2c(C)cc(C(=O)COC(=O)C34CC5CC(CC(O)(C5)C3)C4)c2C)cc1,-0.19 K
2,Cc1ccc(C(=O)Nc2ccc(N3CCN(Cc4ccccc4)CC3)cc2)cc1NC(=O)c1ccco1,0.12 K
3,CN(c1ccccc1)S(=O)(=O)c1cccc(NC(=O)c2cc(Cl)nc3ccccc23)c1,0.16 K
4,NS(=O)(=O)c1ccc(C(=O)Nc2ccc3c(c2)-c2ccccc2C3)cc1,0.68 K
5,O=C(CN1CCCC2(CC=CCC2)C1)N1CCc2[nH]c3ccccc3c2C1 (stereo not shown),0.06 K
6,Cc1nc(N2CCC(NC(N)=O)CC2)c2c3c(sc2n1)CCCC3,-0.03 K
7,COCCCn1ccc(Nc2nc(C)nc3[nH]ccc23)n1,-0.03 K
8,CCc1c(C)c(C#N)c2nc3ccccc3n2c1S,0.46 K
9,C=C(Br)CN,0.06 K
10,O=C(O)c1cnc2c(c1)c(=O)[nH]c(=O)n2Cc1ccccc1,-0.13 K
11,Cc1nc(-c2ccc(CCNC(=O)c3ccc(NC(=O)c4cccs4)cc3)s2)cs1,0.58 K
12,COc1cc(/C=N/NC(=O)c2cc3c(s2)CCCC3)ccc1OS(=O)(=O)c1cc(C)ccc1C,0.09 K
13,NC(=O)c1oc2ccccc2c1NC(=O)Cc1ccc(Cl)c(Cl)c1,0.12 K
14,Cc1noc(C(C)N2CCN(Cc3cccc(C(N)=O)c3)CC2)n1 (stereo not shown),-0.03 K
15,O=C(COC(=O)C1=COCCO1)Nc1cccc2c1C(=O)c1ccccc1C2=O,0.01 K
16,O=C(CCc1ccc2c(c1)OCO2)N1CCc2[nH]c3ccccc3c2C1,-0.01 K
17,Cc1ccc(OCCN)cc1,0.15 K
18,CC(=C/c1ccccc1)/C=N/NC(=O)c1cc(-c2ccc(C)cc2)n[nH]1,1.11 K
19,COc1ccccc1NS(=O)(=O)c1ccc(NC(=O)CNC(=O)C23CC4CC(CC(C4)C2)C3)cc1,0.08 K
20,Cc1sc2nc(CSc3ccccc3)nc(N3CCC(C(N)=O)CC3)c2c1C,0.49 K
21,O=C(Oc1ccc2oc3ccccc3c2c1)c1ccc([N+](=O)[O-])cc1,-0.08 K
22,O=c1cc(CSc2ncc(C(F)(F)F)cc2Cl)nc2ccccn12,-0.23 K
23,COC(=O)c1ccc(C2NC(=O)NC3=C2C(=O)N(CC(C)O)C3)cc1 (stereo not shown),-0.05 K

row,SMILES,TSA(with NAD+) / Primary screening (TSA) / delta Tm (K)
1,COc1ccnc(N2CCN(C(=O)c3ccc(C(N)=O)s3)CC2)n1,-0.13 K
2,CCc1cc2c(N3CCN(Cc4ccc5c(c4)OCO5)CC3)nc(C)nc2s1,-0.04 K
3,COc1ccc2nc(C)c(C(=O)NC34CC5CC(CC(C5)C3)C4)cc2c1,-0.28 K
4,Cc1ccc(N(C)S(=O)(=O)c2cccc(C(=O)Nc3cc(F)ccc3C)c2)cc1,-0.01 K
5,COc1ccc(N(C)S(=O)(=O)c2cccc(C(=O)Nc3ccc(Br)cc3)c2)cc1,1.36 K
6,O=C(COC(=O)c1ccc2c(c1)S(=O)(=O)c1ccccc1C2=O)Nc1ncc(Cl)cc1Cl,0.15 K
7,COc1ccc(N(C)S(=O)(=O)c2cccc(C(=O)Nc3ccc(Br)cc3F)c2)cc1,0.36 K
8,Cc1nn2cccnc2c1C(=O)NCc1ccc(-c2nnn[nH]2)cc1,-0.06 K
9,CC(C)C(NC(=O)CCCn1c(=O)oc2cc([N+](=O)[O-])ccc21)c1nnc2ccccn12 (stereo not shown),-0.11 K
10,Cc1ccc(-c2cc(C(=O)OC(C)C(=O)Nc3cccc([N+](=O)[O-])c3)[nH]n2)cc1 (stereo not shown),0.25 K
11,O=C(CN1CCCCCC1=O)N1CCN(c2cnccn2)CC1,-0.04 K
12,COc1ccc(N(C)S(=O)(=O)c2cccc(C(=O)Nc3ccc(Br)c(C(F)(F)F)c3)c2)cc1,0.69 K
13,O=C(CCc1c[nH]c2ccccc12)Nc1nnc(-c2ccccc2)o1,0.39 K
14,O=C(CCC(=O)c1ccccc1)Nc1ccccc1Cc1ccccc1,-0.11 K
15,Cc1ccccc1-c1nnn(Cc2cc(=O)oc3c(C)c(C)ccc23)n1,-0.18 K
16,COc1cc(C(C)=O)ccc1COc1ccc(C(=O)OC(C)C(=O)NC23CC4CC(CC(C4)C2)C3)cc1OC (stereo not shown),0.09 K
17,O=C(Nc1cnc2ccccc2c1)C(=O)N1CCC(Oc2ccccc2)CC1,0.06 K
18,O=C(Nc1cccc(S(=O)(=O)N2CCOCC2)c1)c1cn(-c2ccccc2)nc1-c1ccc(F)cc1,0.39 K
19,COc1ccc(N(C)S(=O)(=O)c2cccc(C(=O)Nc3cccc(C#N)c3)c2)cc1,0.35 K
20,O=C1NC(=S)NC(=O)C1=Cc1ccc(-c2ccc(SC(F)F)cc2)o1,-0.43 K
21,CC(C)c1ccc(C(NC(=O)c2cccc(C(N)=O)c2)c2cccs2)cc1 (stereo not shown),-0.05 K
22,Cc1oc2nc[nH]c(=O)c2c1C(=O)OC(C)C(=O)N1CCOCC1 (stereo not shown),-0.06 K
